Screening results: PubChem BioAssay, National Center for Advancing Translational Sciences (NCATS)
Sampled rows, rich in hits. Any-hit rate of the full collection: about 18%.
TDP1 cell noCPT: qHTS for Inhibitors of human tyrosyl-DNA phosphodiesterase 1 (TDP1): qHTS in cells in absence of CPT | Potency, µM (top dose mostly 46.2 µM), for inactives: top-dose activity change, negative = growth inhibition, hits mostly inhibitors | DT40 Tdp1-/- hTDP1 cells, no CPT, ATP luminescence, 48 h | 15% of 420,000 active; note: potency is the fitted concentration of half-maximal effect; nearly all actives have a fitted effect of over 55% in size
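Compound effects on proliferation are scored in DT40 Tdp1-/-;hTDP1 cells in the absence of CPT. ATP levels (CellTiter-Glo luminescence) are recorded after a ≥48 hr, 37 °C incubation.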
Gal4-VP16 FLuc: Gal4-VP16 reporter inhibition counter-screen. Potency, µM (titrated, usually from 53.6 µM), inactives show at the highest dose activity, negative = inhibition, most hits filed as inhibitors. 3.5% of 310,000 active. Drosophila S2 Gal4-VP16 UAS-luciferase, luminescence, 20 h;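 note: Gal4-VP16 expression switched on by copper sulfate through the metallothionein promoter; potency is the fitted concentration of half-maximal effect; nearly all actives have a fitted effect of over 50% in size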
LDHA block: LDHA (human) enzyme inhibition; purified LDHA, NADH/diaphorase-resazurin fluorescence; stronger effect = lower value; activity change, % (values are at about 110 or 230 µM); 0.15% of 480,000 active; AID 1347041; in the data active = activity change below about -30%; inconclusive = mostly about -25% to -30%;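 note: plate controls were DMSO wells for no effect and wells without enzyme for full effect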
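LDH5 2 nM; NADH 0.06 mM, pyruvate 0.2 mM; 200 mM Tris pH 7.4, EDTA, Tween-20; 5 min RT. Detection: diaphorase 0.133 mg/mL + resazurin 37 µM, fluorescence ex540/em590 at 0 and 20 min; normalized to enzyme-free and DMSO wells.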
RORgamma inh: ROR gamma (mouse) transcription inhibition; P51450; Drosophila S2 Gal4-RORgamma UAS-luciferase reporter, 20 h; Potency, µM (highest dose often 53.6 µM), inactives show at the top dose activity change, negative = inhibition, hits mostly inhibitors; 5.4% of 310,000 active; note: potency is the fitted concentration of half-maximal effect; nearly all actives have a fitted effect of over 60% in size
Target sequence (P51450 whole entry, looked up, the tested form may be a part): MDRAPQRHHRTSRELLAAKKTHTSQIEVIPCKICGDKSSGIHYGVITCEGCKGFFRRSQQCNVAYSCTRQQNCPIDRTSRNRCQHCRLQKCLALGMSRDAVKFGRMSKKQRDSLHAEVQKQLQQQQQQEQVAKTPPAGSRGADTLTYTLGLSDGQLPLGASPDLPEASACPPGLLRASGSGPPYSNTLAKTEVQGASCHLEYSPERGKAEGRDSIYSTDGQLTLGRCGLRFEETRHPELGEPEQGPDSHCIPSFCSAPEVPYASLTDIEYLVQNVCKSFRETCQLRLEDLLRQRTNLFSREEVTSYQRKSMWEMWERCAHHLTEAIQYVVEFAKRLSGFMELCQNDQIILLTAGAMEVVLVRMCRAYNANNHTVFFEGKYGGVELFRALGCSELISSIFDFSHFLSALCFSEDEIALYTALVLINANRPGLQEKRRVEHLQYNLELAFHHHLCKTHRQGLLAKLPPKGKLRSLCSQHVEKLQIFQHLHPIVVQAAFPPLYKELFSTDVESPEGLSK
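Stably transfected Drosophila Schneider cells are the test system, with ROR gamma fused to Gal4 and luciferase under UAS control; luminescence is read after 20 hr of 700 uM copper sulfate induction at ambient temperature.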
IL1B secr inh: inhibitors of inflammasome signaling (IL-1 beta secretion); THP-1 LPS/ATP IL-1B secretion, AlphaLISA, 16 h; stronger effect = lower value; activity change, % at 57.5 µM; 4.7% of 360,000 active; AID 743279; in the data active = activity change below about -50%; inconclusive = mostly about -30% to -49%
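Secreted IL-1B measured by AlphaLISA bead assay after 16 h compound exposure of THP-1 cells; compounds (final up to 57.5 uM) added 1 h before LPS (250 ng/mL) and ATP (1.25 mM) stimulation; lower signal means less secretion.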
DT40 TDP1 CPT: DT40-hTDP1 cell growth loss with CPT | chicken DT40 Tdp1-/-;hTDP1 cells + 20 nM CPT, ATP luminescence, 48 h | Potency, µM (titrated, usually from 46.2 µM), without a hit: at the highest dose activity change, negative = growth inhibition, most hits filed as inhibitors | 12% of 420,000 active | AID 686979; note: potency is the fitted concentration of half-maximal effect; nearly all actives have a fitted effect of over 55% in size
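Chicken DT40 Tdp1-/- cells complemented with human TDP1, 400 cells/well, exposed to compounds plus 20 nM camptothecin for at least 48 h at 37 C; viability read as ATP content by CellTiter-Glo luminescence.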
Starred values were filed as active, the others as inactive; u = inconclusive; x = not tested or not shown; [ ] = dose if it differs, or a comment. Unless noted, calls come from the whole dose curve; as a rule, active = well fitted curve in the direction sought with a large enough effect; inconclusive = small, poorly fitted or top-dose-only effect, or another doubt; inactive = no such curve, though single readings can be large; an effect the other way counts as inactive or inconclusive. Unless noted, % is set by controls: 0 for no effect and ±100 for the full control effect.

SMILES	TDP1 cell noCPT	Gal4-VP16 FLuc	LDHA block	RORgamma inh	IL1B secr inh	DT40 TDP1 CPT
CCC(C)NC(=O)C1CCN(C(=O)c2cc3sccc3n2Cc2ccc(Cl)cc2)CC1 (stereo not drawn)	2.1µM*	x	-17	x	x	3.7µM*
CN1CC2=Cc3ccccc3OC23Oc2ccccc2C=C3C1	u	6%	-1	-42%	-117*	u
COc1ccc(S(=O)(=O)N2CCOCC2)cc1NC(=O)c1cccc2c(=O)c(C)c(-c3ccccc3)oc12	5.2µM*	-3%	-3	u	-28	u
CCC(C)c1ccc(NC(=S)NCc2cccnc2)cc1 (stereo not drawn)	7.3µM*	22µM*	-7	u	0	u
COc1ccc(OC)c(NC(=O)Nc2nc(C(N)C(C)C)cs2)c1 (stereo not drawn)	u	x	-4	x	-63*	u
COc1ccccc1CC(C#N)C(=O)Nc1cc(C)cc(C)c1 (stereo not drawn)	x	x	7	x	x	x
CC(=O)Nc1ccc(NC(=O)C(C)n2nnc(-c3ccc(C(C)C)cc3)n2)cc1 (stereo not drawn)	x	x	-3	x	x	x
CCOc1ccc(NC(=O)Nc2cc(C)ccc2F)cc1	-15%	7%	-9	28%	-17	u
Cn1c(=O)[nH]c(=O)c2c1nc(N1CCCC1)n2CC(O)COc1ccc(Cl)cc1 (stereo not drawn)	x	x	5	x	x	x
Cc1cc(C)n(C(=O)c2cn(C)nc2S(=O)(=O)N2CCN(c3ccc(Cl)cc3)CC2)n1	x	x	2	x	x	x
CCCCC[C@H](C)N1C[C@@H](COCc2ccccc2)Oc2cc(N3CCC[C@@H]3COC)ccc2S1(=O)=O	18µM*	x	0	x	42	21µM*
Cn1nc(CC(=O)NCc2ccccc2F)c2ccccc2c1=O	x	x	4	x	x	x
CCCCN(CCCC)C(=O)CN(C)S(=O)(=O)c1ccc2c(c1)c(=O)n(C)c(=O)n2C	u	x	-4	x	x	23µM*
COC(=O)c1ccc(Oc2cc(C)nc(-n3nc(C)cc3C)n2)cc1	0.58µM*	3.2µM*	-7	0.28µM*	48	0.73µM*
COc1ccc(/C=C/C(=O)N(C(C)C)C(C)C)cc1Br	13µM*	-6%[0.365 µM]	0	5%	-26	u
COc1ccc(Cn2c(CO)cnc2SCc2cccc(C)c2)cc1	26µM*	x	2	x	x	u
CCCCCc1nc2c(=O)n(C)c3ccccc3c2o1	u	7%	-5	20%	-11	-24%
Cc1ccc2c(c1)-c1onc(C(=O)N3CCN(c4cc(C)ccc4C)CC3)c1CO2	x	x	0	x	x	x
CCOc1ccccc1N1CC(C(=O)Nc2cccc(S(=O)(=O)N3CCCCC3)c2)CC1=O (stereo not drawn)	23µM*	-1%	-8	-1%	-27	u
CCOc1ccc(-c2nnc(Nc3ccc(OC)c(C(=O)N4CCCCC4)c3)c3ccccc23)cc1	16µM*	-30%	-1	u	-19	u
CCSc1nnc2ccc(-c3ccc(OC)c(OC)c3)nn12	23µM*	-11%	-2	-14%	-68*	u
CCc1ccccc1NC(=S)NC1CC2CCCC(C1)N2Cc1cccs1 (stereo not drawn)	u	u	-12	11µM*	u	-25%
N=C1/C(=C\c2ccc(-c3ccc(C(=O)O)cc3)o2)C(=O)N=C2SC=C(c3ccccc3)N12	u	0%	0	17%	u	u
CC(C)Cn1nc(C(=O)N2CCCC2c2ccc3c(c2)OCCCO3)c2ccccc2c1=O (stereo not drawn)	x	x	1	x	x	x
CC(C)(C)OC(=O)C[C@H]1C/C=C\C[C@@H](CC(=O)N(CCO)Cc2ccccc2)C(=O)NC[C@H](c2ccccc2)OC1=O	15µM*	x	0	x	-1	21µM*
SMILES	TDP1 cell noCPT	Gal4-VP16 FLuc	LDHA block	RORgamma inh	IL1B secr inh	DT40 TDP1 CPT
CNC(=O)NC(=O)CN(CCC1CCCCC1)CC(N)=O	x	x	-2	x	x	x
CC(C)(C)C(=O)NC(=S)Nc1ccccc1N1CCCC1	-18%	u	0	20%	40	-7%
CCOc1ccc(S(=O)(=O)N2CCN(C)CC2)cc1NC(=O)c1ccccc1F	u	u	7	4µM*	x	u
COC(=O)c1cc(=O)n(-c2ccc(F)cc2)c(=Nc2ccc(F)cc2)s1	6.5µM*	16µM*	0	u	-105*	6.5µM*
COc1cc(C2CC(=O)Nc3n[nH]c(Nc4ccccc4)c32)cc(OC)c1O (stereo not drawn)	x	x	95	x	x	x
S=C(NCc1ccccn1)Nc1ccccc1Cl	u	u	-7	10µM*	-6	u
C=CCn1c(-c2cccc(Cl)c2)n[nH]c1=S	-18%	7.1µM*	-9	4µM*	21	6%
CC(C)COc1ccc(Nc2ncnc3ccc(Br)cc23)cc1	u	x	-12	x	x	12µM*
CC(C)c1nc2oc3c(N(CCO)Cc4ccccc4)ncnc3c2c2c1CCC2	x	x	0	x	x	x
Cc1cccc(-n2nnnc2C(C)(C)NC2CCCCC2)c1	x	x	0	x	x	x
O=C(CSc1ncnc2ccccc12)Nc1ccc(F)cc1	x	x	2	x	x	x
O=C(NCc1ccco1)C1CC(c2cccc([N+](=O)[O-])c2)=NO1 (stereo not drawn)	u	0%	1	7%	17	u
CC(=O)Nc1ccc(NC(=O)Cn2c(=O)ccc3cc(S(=O)(=O)N4CCC(C)CC4)ccc32)cc1	u	x	4	x	x	2%
CC(C)(C)N1C(=O)Cc2c1nc(N)c1c(N)nc(N3CCCCC3CO)c(C#N)c21 (stereo not drawn)	18µM*	2%	21	u	-27	21µM*
O=C(O)CCc1ccc(S(=O)(=O)Nc2cccc(C(=O)O)c2)cc1	x	x	4	x	x	x
CCCCN(C(=O)COC(=O)c1n[nH]c2ccccc12)C1CCS(=O)(=O)C1 (stereo not drawn)	x	x	3	x	x	x
CCCCC(=O)NC(c1ccc(Cl)cc1Cl)c1ccc2cccnc2c1O (stereo not drawn)	2.9µM*	3.2µM*	26	3.2µM*	179	6.5µM*
COc1ccc(C(=O)Nc2nc(-c3nnn(-c4ccc(C(C)C)cc4)c3C)ns2)cc1	16µM*	x	-17	x	x	13µM*
CC(=O)c1c(C)[nH]c(C(=O)Cn2cnc3cc(F)ccc3c2=O)c1C	x	x	-9	x	x	x
